From ChEMBL document CHEMBL3988442, “University of Dundee, Small-Polar-MMV Screening Library” (2021)
Values joined by “and” are separate entries in the source; they are usually repeats but may differ in a detail not shown here. Equal entries are not always repeated. For part of these data: Potency and affinity values are given separately.

Tests used:
Set-up in all cases: scale not given: direction of the effect not stated beside the values
[1] = biological target: Protein translocase subunit SecA (Escherichia coli (strain K12)) (UniProt P10408); experiment: Assay to Identify E. coli SecA ATPase Inhibitors; type: functional; conditions: 30 µM
Protein translocase subunit SecA (Escherichia coli (strain K12)), sequence (P10408 whole entry): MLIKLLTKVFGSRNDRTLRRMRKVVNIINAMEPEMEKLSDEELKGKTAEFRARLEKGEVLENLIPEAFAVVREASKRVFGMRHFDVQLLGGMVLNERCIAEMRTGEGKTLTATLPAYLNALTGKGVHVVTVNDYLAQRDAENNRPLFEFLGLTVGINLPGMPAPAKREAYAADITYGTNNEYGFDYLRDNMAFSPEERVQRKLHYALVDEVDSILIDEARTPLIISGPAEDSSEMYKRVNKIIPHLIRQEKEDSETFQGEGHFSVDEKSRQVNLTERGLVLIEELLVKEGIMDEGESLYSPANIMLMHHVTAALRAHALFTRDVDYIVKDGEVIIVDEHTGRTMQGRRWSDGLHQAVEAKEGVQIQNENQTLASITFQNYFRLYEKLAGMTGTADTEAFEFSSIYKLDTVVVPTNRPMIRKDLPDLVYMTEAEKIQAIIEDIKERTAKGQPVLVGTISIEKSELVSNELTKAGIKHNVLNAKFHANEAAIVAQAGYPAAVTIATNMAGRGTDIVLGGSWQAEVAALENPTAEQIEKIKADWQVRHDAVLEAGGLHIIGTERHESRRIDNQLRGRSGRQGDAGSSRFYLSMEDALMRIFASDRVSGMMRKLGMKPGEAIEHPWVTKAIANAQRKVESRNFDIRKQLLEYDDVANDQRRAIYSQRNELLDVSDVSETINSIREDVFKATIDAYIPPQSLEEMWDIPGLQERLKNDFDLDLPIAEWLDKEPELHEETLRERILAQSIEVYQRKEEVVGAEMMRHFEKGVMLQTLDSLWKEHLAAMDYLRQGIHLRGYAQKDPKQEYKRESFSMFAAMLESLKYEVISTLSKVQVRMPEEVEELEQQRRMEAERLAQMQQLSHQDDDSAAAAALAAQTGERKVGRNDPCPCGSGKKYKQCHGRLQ

[2] = biological target: T1, Ubiquitin-activating enzyme e1, putative (Leishmania donovani (strain BPK282A1)) (UniProt E9BSI1); experiment: Leishmania donovani Ubiquitin Activating Enzyme (LdE1); type: functional; conditions: 30 µM
T1 sequence (whole entry): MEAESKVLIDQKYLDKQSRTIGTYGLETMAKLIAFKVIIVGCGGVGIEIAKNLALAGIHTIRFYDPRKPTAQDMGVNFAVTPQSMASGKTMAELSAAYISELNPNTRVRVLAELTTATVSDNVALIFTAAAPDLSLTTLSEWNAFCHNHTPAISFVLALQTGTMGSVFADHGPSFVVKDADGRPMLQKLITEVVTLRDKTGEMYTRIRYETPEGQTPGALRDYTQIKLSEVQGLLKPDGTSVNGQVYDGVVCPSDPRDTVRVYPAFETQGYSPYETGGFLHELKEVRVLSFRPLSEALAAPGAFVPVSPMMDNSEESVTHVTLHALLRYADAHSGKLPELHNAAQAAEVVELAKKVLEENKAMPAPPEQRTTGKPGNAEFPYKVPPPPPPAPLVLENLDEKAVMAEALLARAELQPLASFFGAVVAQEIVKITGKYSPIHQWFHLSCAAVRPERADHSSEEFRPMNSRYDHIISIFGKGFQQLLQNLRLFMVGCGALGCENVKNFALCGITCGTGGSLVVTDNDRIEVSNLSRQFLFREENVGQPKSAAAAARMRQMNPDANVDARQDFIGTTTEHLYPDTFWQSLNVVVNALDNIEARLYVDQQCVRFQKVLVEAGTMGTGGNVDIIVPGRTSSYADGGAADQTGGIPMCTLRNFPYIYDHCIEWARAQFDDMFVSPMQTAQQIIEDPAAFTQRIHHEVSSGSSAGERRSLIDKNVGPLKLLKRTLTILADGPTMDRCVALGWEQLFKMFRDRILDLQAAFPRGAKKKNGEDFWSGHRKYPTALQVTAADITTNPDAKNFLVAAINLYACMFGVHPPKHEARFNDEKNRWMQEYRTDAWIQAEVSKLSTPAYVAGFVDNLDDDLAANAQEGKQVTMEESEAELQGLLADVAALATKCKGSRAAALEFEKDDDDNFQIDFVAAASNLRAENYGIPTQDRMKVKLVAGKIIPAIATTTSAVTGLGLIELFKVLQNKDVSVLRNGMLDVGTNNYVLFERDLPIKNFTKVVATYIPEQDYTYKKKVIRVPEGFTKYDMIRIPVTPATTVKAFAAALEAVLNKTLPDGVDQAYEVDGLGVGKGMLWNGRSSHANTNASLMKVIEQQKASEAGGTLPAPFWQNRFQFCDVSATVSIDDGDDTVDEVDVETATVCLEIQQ

[3] = biological target: AMP-activated protein kinase, AMPK (Homo sapiens) (UniProt P54646+O43741+P54619+Q9UGJ0+Q9Y478+Q13131+Q9UGI9); experiment: AMP-dependent Kinase enzyme assay. An in vitro enzyme assay that detects ADP turnover that is directly proportional to AMPK activity. This uses naive AMPK that is activated during the assay with MK-8722; type: functional; conditions: 30 µM
[4] = biological target: Sialic acid-binding Ig-like lectin 9 (Homo sapiens) (UniProt Q9Y336); experiment: Hs-Siglec9 ALPHAscreen SOP 20170721; conditions: 10 µM
Sialic acid-binding Ig-like lectin 9 (Homo sapiens), sequence (Q9Y336 whole entry): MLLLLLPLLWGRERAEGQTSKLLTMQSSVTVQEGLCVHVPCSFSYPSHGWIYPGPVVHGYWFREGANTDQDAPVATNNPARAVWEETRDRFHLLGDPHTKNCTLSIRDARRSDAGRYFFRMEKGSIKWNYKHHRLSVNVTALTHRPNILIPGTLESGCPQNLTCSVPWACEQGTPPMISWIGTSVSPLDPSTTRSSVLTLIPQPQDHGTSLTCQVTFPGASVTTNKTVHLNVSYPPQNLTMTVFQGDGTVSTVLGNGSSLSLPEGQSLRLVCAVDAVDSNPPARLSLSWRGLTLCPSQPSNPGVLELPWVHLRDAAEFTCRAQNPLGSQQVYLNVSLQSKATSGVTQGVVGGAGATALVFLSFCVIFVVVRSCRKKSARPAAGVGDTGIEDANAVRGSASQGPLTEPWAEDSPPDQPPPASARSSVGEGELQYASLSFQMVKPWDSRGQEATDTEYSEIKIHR

[5] = tested on: Trypanosoma cruzi; experiment: Trypanosoma cruzi phosphomannomutase and mannose-1-phosphate guanylyltransferase assay; type: functional; conditions: 10 µM
[6] = biological target: T2, Arginase-2, mitochondrial (Homo sapiens) (UniProt P78540); experiment: in vitro enzyme assay to detect the production of urea directly proportional to the activity of Arginase II; type: functional; note: in the data most compounds retested in dose-response had high values
T2 sequence (whole entry): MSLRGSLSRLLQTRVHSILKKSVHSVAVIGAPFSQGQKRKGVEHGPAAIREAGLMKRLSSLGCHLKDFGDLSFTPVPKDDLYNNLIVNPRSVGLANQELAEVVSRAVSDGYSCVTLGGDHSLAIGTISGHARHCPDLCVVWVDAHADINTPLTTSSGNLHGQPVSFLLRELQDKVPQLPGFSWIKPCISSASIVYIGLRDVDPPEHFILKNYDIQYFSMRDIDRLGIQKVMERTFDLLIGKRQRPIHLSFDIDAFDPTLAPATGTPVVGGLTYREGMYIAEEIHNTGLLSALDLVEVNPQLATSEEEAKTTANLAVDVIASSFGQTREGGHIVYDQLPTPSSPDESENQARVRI

[7] = biological target: T3, Proteasome subunit beta (Trypanosoma cruzi) (UniProt O96673); experiment: Trypanosoma cruzi proteasome chymotrypsin-like activity (TcProtChymo) assay.; note: in the data most compounds retested in dose-response had high values; type: functional; conditions: 9.37 µM
T3 sequence (whole entry): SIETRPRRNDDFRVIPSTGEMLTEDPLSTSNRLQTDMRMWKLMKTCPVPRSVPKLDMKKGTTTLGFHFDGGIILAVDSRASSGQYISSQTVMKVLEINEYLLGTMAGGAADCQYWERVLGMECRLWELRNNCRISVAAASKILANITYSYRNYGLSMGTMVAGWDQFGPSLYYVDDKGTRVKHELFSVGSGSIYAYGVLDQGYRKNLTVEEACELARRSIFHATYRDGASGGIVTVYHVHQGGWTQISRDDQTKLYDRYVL

[8] = species on record: Homo sapiens; experiment: To identify inhibition of the IFN signalling (Jak-Stat) pathway via expression of an eGFP reporter gene under the control of an IFN-stimulated response element (ISRE) containing MxA promoter.; type: functional; conditions: 30 µM
[9] = biological target: T4, Tyrosyl-tRNA synthetase, putative (Trypanosoma cruzi (strain CL Brener)) (UniProt Q4DSP6); experiment: Trypanosoma cruzi tyrosyl tRNA synthetase (TcYRS) _High Tyrosine SOP; type: functional; conditions: 30 µM; note: in the data most compounds retested in dose-response had high values
T4 sequence (whole entry): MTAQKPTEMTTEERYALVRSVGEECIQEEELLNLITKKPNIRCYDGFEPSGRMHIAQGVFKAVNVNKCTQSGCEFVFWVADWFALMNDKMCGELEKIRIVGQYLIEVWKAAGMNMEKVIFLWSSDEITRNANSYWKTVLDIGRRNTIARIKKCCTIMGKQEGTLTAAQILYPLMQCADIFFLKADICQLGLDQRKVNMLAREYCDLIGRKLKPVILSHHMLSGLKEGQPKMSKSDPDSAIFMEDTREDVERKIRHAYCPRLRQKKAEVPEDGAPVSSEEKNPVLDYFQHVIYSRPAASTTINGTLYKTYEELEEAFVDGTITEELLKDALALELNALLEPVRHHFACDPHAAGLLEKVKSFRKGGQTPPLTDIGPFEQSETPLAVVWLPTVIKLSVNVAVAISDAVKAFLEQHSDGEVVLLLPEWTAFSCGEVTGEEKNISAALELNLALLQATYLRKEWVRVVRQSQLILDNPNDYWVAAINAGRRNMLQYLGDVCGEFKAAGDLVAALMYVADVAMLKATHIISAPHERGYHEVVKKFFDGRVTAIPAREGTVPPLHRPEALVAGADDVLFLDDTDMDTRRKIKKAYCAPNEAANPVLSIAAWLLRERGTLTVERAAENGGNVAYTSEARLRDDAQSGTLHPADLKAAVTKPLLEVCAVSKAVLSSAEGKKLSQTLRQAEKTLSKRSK

[10] = biological target: T4, Tyrosyl-tRNA synthetase, putative (Trypanosoma cruzi (strain CL Brener)); experiment: Trypanosoma cruzi tyrosyl tRNA synthetase (TcYRS) SOP; type: functional; conditions: 30 µM
[11] = biological target: Chromo domain-containing protein 1 (Saccharomyces cerevisiae (strain ATCC 204508 / S288c) (Baker's yeast)) (UniProt P32657); experiment: ScCHD-1 Enzyme Inhibition Assay; type: functional; conditions: 30 µM; note: in the data most compounds retested in dose-response had high values
Chromo domain-containing protein 1 (Saccharomyces cerevisiae (strain ATCC 204508 / S288c) (Baker's yeast)), sequence (P32657 whole entry, the tested form may be a part): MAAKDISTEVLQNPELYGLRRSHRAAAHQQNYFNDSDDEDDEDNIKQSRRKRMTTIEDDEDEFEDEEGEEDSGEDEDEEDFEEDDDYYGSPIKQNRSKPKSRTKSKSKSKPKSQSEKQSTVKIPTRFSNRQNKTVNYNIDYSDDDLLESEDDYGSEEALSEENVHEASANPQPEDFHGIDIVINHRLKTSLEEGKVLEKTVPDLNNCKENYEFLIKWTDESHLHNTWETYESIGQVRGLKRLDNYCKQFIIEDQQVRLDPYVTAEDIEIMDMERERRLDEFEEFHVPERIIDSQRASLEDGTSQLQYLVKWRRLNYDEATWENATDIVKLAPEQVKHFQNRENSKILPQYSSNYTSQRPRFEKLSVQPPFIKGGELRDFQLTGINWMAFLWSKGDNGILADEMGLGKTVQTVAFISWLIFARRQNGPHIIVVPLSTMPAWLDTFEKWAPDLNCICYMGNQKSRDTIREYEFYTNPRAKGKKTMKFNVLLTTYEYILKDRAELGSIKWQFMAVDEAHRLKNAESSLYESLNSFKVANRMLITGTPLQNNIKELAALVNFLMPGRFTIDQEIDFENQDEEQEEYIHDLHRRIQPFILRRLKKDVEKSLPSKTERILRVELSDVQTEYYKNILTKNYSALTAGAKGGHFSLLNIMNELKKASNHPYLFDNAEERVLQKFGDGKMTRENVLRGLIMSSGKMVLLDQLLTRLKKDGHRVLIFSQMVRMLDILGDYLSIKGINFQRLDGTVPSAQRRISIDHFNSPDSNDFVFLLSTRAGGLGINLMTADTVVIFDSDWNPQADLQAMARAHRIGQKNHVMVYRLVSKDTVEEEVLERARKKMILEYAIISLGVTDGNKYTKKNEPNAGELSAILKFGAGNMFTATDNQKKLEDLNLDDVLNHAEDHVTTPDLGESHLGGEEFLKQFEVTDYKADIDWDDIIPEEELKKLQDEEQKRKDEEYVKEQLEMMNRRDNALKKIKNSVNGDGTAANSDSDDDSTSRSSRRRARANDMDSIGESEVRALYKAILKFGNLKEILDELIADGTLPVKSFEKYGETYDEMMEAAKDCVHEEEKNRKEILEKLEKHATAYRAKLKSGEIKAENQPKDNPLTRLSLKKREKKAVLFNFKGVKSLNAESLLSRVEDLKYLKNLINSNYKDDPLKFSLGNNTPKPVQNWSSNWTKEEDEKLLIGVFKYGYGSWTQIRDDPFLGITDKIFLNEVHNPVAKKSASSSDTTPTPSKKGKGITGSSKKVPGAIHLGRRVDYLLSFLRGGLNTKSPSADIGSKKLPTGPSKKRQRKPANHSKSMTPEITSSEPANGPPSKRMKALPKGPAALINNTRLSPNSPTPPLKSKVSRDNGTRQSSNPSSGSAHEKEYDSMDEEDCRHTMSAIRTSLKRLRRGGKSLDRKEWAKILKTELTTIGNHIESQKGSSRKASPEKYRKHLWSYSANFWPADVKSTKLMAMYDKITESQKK

[12] = tested on: N/A; experiment: Trypanosoma cruzi proteasome luciferase counter-screen; type: functional; conditions: 9.37 µM

Compound	Percent Effect [1]	Percent Effect [2]	Percent Effect [3]	Percent Effect [4]	Percent Effect [5]	Percent Effect ([6]; 30 µM)	Percent Effect ([6]; 33.3 µM)	Percent Effect [7]	Percent Effect [8]	Percent Effect [9]	Percent Effect [10]	Percent Effect [11]	Percent Effect [12]
Cc1cc(C(=O)N2C[C@@H](C(=O)O)[C@H](c3ccccc3C)C2)c(C)o1	-6.29%	2.7%	4.96%	-6.42%	-7.92%	4.87%	-2.23%	11.2%	18.7%	1.07%	3.7%	-4.1%	–
O=C(CC1CN(Cc2ccccc2)CCO1)Nc1ccccc1F (configuration not stated)	-4.53%	21.6%	-4.08%	3.88%	2.15%	–	4.17%	64.1% and 65% and 65.1%	4.52%	8.91%	15.8%	-1.97%	32.6% and 32.9%
CN(Cc1ccco1)[C@@H]1CN(Cc2ccco2)[C@@H]2CCCO[C@H]12	-1.09%	2.67%	15.3%	-0.135%	-5.71%	-2.7%	3.03%	13.5%	2.84%	4.25%	11.5%	-5.52%	–
CNC(=O)[C@@H]1C[C@H]2CN(C(=O)c3ccco3)C[C@H]2N1C	-1.85%	2.67%	-2.42%	4.75%	-3.67%	-9.19%	-21%	3.76%	-3.26%	4.17%	5%	-5.57%	–
COc1cccc(-c2nc(C)c(C(=O)NC(CO)CCSC)s2)c1 (configuration not stated)	-3.43%	1.33%	7.43%	6.12%	-2.36%	–	-11.4%	30.1% and 33.3% and 30.7%	15.6%	4.23%	7.69%	-7.42%	26.5% and 29.5%
CN(C)CCCNC(=O)c1cc(Br)c2c(c1)OCCO2	-3.75%	5.33%	-4%	10%	3.6%	-0.54%	18.2%	6.28%	-10%	4.92%	18.5%	-7.32%	–
Cc1cc(C(=O)N2CCC3(CCCN(CC4CC4)C3=O)C2)c(C)n1C (configuration not stated)	-5.53%	5.48%	-5.43%	6.36%	0.794%	–	-4.39%	49.3% and 56.6% and 47.8%	10.3%	20.8%	28.4%	-1.72%	11% and 8.3%
Cc1nc(CN2C[C@@H]3CN(C(=O)c4cccn4C)C[C@@H]3C2=O)cs1	1.08%	13.5%	1.31%	-6.65%	-4.2%	–	-0.955%	13.3% and 13.5% and 30.8%	11.3%	3.24%	15.4%	-1.02%	6.13% and 6.46%
COc1ccc(CN2C[C@@H](N(C)Cc3ccco3)[C@H]3OCCC[C@H]32)cc1	-4.13%	5.33%	8.07%	3.01%	-5.71%	-8.11%	0.699%	11%	9.72%	3.19%	8.97%	-3.71%	–
CC(Cn1cccn1)NCc1csc(-c2ccccc2F)n1 (configuration not stated)	-1.44%	-5.41%	-14.2%	7.22%	3.87%	–	-4.41%	90.3% and 88.1% and 85%	13.2%	1.48%	11.1%	-4.62%	59.5% and 61%
Cc1cc(NC(=O)N2CCN(c3nc(C)c(C)s3)CC2)no1	-4.08%	-2.7%	8.59%	-1.24%	-4.3%	3.78%	0.833%	12.8%	-8.43%	5.94%	8.54%	-0.744%	–
Cc1ccc(-c2nc(CN3CCC(C(=O)N(C)C)CC3)cs2)o1	-3.42%	-1.27%	-1.3%	-4.8%	-0.103%	–	-1.94%	38.5% and 41.6% and 46.1%	21.9%	12.5%	22.8%	-29.5%	21.6% and 19.9%
CSCC(=O)N1CCCC1c1noc(C2CC2)n1 (configuration not stated)	-5.16%	10.7%	-6.47%	12.3%	4.97%	4.87%	29.2%	-1.92%	4.6%	0.546%	11.1%	-16.6%	–
CCCN1CCC(NC(=O)c2ccc(F)cc2I)CC1	-2.2%	18.1%	-6.61%	17.7%	2.23%	5.95%	24.3%	12.5%	-17.1%	8.42%	15.4%	-5.41%	–
COc1c(CNC2CCc3c(Cl)cccc32)c(C)nn1C (configuration not stated)	-3.04%	8%	-13.3%	15.4%	7.89%	1.62%	14.1%	16.2%	53.8%	4.92%	16.1%	108%	–
OC(CN(Cc1ccccc1)Cc1ccncc1)c1cccs1 (configuration not stated)	3.55%	2.7%	-2.19%	5.24%	4.79%	5.95%	25.1%	10.2%	5.3%	1.07%	6.17%	-8.61%	–
